# VP16 counter = VP16 counterscreen qHTS for inhibitors of ROR gamma transcriptional activity; Drosophila S2 Gal4-VP16 UAS-luciferase, luminescence, 20 h; Potency, µM (doses to about 53.6 µM), inactives show top-dose activity, negative = inhibition, usual class: inhibitors; actives 3.5% (n = 310,000);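 also: Gal4-VP16 expression switched on by copper sulfate through the metallothionein promoter; % is scaled to controls: 0 for no effect and ±100 for the full control effect; nearly all actives have a fitted effect of over 50% in size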
# ATXN viability = Viability Counterscreen for Primary qHTS for Inhibitors of ATXN expression; S2 cells (HEK-293 line with an ATXN2-luciferase reporter) viability, CellTiter-Fluor protease fluorescence, 24 h; Potency, µM (highest dose often 56.7 µM), most hits filed as cytotoxic; actives 0.49% (n = 400,000); also: nearly all actives have a fitted effect of over 40% in size
# TGFb SMAD3 inh = qHTS for Inhibitors of TGF-b; HepG2 CAGA-GFP TGF-b/SMAD3 reporter, GFP fluorescence, 18 h; TGF-beta stimulated, 500 pg/mL final; Potency, µM (highest dose often 46.1 µM), without a hit: at the highest dose activity, negative = inhibition, actives largely listed as inhibitors; actives 1.2% (n = 410,000); AID 588855, 2011; also: % is scaled to controls: 0 for no effect and ±100 for the full control effect; nearly all actives have a fitted effect of over 65% in size
#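 First, reporter cells (HEPG2 CAGA-GFP) rested 2 h at 37 degrees C. Next, compounds were pinned in and TGF-beta added to 500 pg/mL final. After 18 h, GFP was imaged per cell and summed per well.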
# HepG2 tox-1 = qHTS for Inhibitors of TGF-b: Cytotox Counterscreen; HepG2 CAGA-GFP viability, ATP luminescence, 18 h; Potency, µM (top dose mostly 46.1 µM), for inactives: top-dose activity change, negative = cytotoxicity, actives largely listed as cytotoxic; actives 0.76% (n = 410,000)
#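 HepG2 CAGA-GFP cells (1000/well, DMEM with 1% FBS) received compound, then TGF-beta at 500 pg/mL final, and were incubated 18 hours at 37 degrees C. Viability was read by CellTiter-Glo luminescence. Media-only wells were set as complete cell-killing and DMSO as no toxicity.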
# ATXN2 expr inh = Primary qHTS for Inhibitors of ATXN expression; HEK-293 ATXN2-luciferase reporter, luminescence, 24 h; Potency, µM (doses to about 57 µM), for the others: at the highest dose activity change, negative = inhibition, most hits filed as inhibitors; actives 0.72% (n = 360,000); AID 1745845, 2022; also: % is scaled to controls: 0 for no effect and ±100 for the full control effect; nearly all actives have a fitted effect of over 55% in size
#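 ATXN2-luciferase reporter cells (luciferase flanked by upstream and downstream ATXN2 gene portions) were treated 24 h at 37 °C with compounds at up to 57 uM. SteadyGlo luminescence gave expression; GF-AFC fluorescence gave viability.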
# RORgamma inh = qHTS for inhibitors of ROR gamma transcriptional activity; Drosophila S2 Gal4-RORgamma UAS-luciferase reporter, 20 h; Nuclear receptor ROR-gamma (Mus musculus), P51450; actives 5.4% (n = 310,000); Potency, µM (top dose mostly 53.6 µM), for the others: at the highest dose activity change, negative = inhibition, hits mostly inhibitors; AID 2551, 2010; also: % is scaled to controls: 0 for no effect and ±100 for the full control effect; nearly all actives have a fitted effect of over 60% in size
# Target sequence (P51450 whole entry, looked up, the tested form may be a part): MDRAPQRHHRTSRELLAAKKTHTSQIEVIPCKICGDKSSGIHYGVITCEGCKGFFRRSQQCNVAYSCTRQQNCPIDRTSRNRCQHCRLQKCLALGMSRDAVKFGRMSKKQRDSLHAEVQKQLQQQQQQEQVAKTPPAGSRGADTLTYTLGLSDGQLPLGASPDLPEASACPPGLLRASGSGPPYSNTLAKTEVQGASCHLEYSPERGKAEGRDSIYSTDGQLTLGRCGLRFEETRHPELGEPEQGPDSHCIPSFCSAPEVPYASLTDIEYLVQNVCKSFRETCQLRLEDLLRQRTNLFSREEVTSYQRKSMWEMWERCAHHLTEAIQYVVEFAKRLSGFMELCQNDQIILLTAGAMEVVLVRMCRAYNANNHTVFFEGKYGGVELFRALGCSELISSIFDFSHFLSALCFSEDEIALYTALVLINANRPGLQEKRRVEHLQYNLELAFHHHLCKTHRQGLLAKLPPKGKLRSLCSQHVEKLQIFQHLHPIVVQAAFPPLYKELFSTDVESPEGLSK
#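 Drosophila S2 cells stably expressing Gal4-DBD/mouse RORγ fusion under metallothionein promoter plus UAS-luciferase; compound 1 h, then 700 uM CuSO4 induction for 20 h at ambient temperature; inhibition read as reduced luminescence.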
# TGFb confirm = qHTS for Inhibitors of TGF-b: Confirmation of Cherry Picks | actives 63% (n = 1,600) | Potency, µM (titrated, usually from 46.1 µM), for the others: at the highest dose activity, negative = inhibition, actives largely listed as inhibitors | HepG2 CAGA-GFP TGF-b reporter, GFP fluorescence, 18 h; cells stimulated with TGF-beta, 500 pg/mL | shares compounds with TGFb SMAD3 inh; also: % is scaled to controls: 0 for no effect and ±100 for the full control effect; nearly all actives have a fitted effect of over 65% in size
# HepG2 tox-2 = qHTS for Inhibitors of TGF-b: Cytotox Counterscreen for Cherry Picks; shares compounds with TGFb SMAD3 inh; HepG2 CAGA-GFP viability, ATP luminescence, 18 h; cells stimulated with TGF-beta, 500 pg/mL; Potency, µM (series often up to 46.1 µM), without a hit: at the top dose activity, negative = cytotoxicity, hits mostly inhibitors; actives 27% (n = 1,600); also: % is scaled to controls: 0 for no effect and ±100 for the full control effect; nearly all actives have a fitted effect of over 70% in size
# CCL64 TGFb inh = qHTS for Inhibitors of TGF-b: CCL64 Cells Orthogonal Assay for Cherry Picks; actives 41% (n = 1,600); CCL64 CAGA-GFP reporter, TGF-b stimulated, GFP fluorescence, 18 h; Potency, µM (highest dose often 46.1 µM), for inactives: top-dose activity, negative = inhibition, hits mostly inhibitors; shares compounds with TGFb SMAD3 inh; also: nearly all actives have a fitted effect of over 65% in size
# TGFb COP inh = qHTS for Inhibitors of TGF-b: Hit Validation in HepG2 Cells using COP promoter | actives 3% (n = 1,600) | shares compounds with TGFb SMAD3 inh | Potency, µM (top dose mostly 46.1 µM), for the others: at the top dose activity, negative = inhibition, actives largely listed as inhibitors | HepG2 COP-GFP TGF-b reporter, GFP fluorescence, 18 h; cells stimulated by added recombinant TGF-beta; also: nearly all actives have a fitted effect of over 70% in size
# The depositor's hits bear a star; i = inactive; ? = inconclusive; / = no result given. An excerpt weighted towards active compounds, which were near 6.1% of everything screened. Calls follow the shape of the dose curve; as a rule, active = well fitted curve in the direction sought with a large enough effect; inconclusive = small, poorly fitted or top-dose-only effect, or another doubt; inactive = no such curve, though single readings can be large; an effect the other way counts as inactive or inconclusive. Potency is read from the fitted curve at half-maximal effect.
SMILES,VP16 counter,ATXN viability,TGFb SMAD3 inh,HepG2 tox-1,ATXN2 expr inh,RORgamma inh,TGFb confirm,HepG2 tox-2,CCL64 TGFb inh,TGFb COP inh
CCN(CC)S(=O)(=O)c1cccc(NC(=O)CCSc2ccc(Cl)cc2)c1,-6%,i,10µM*,7%,?,40%,21µM*,?,26µM*,26%
COc1ccc2c(c1)CCc1cnc(-n3ncc(C(=O)NCc4cc(C)no4)c3C3CC3)nc1-2,/,i,/,/,/,/,/,/,/,/
Cc1cc(Cl)ccc1OCC(=O)Nc1c(Cl)ccc2nsnc12,/,i,-3%,-6%,-14%,/,/,/,/,/
Cn1nnc(NC(=O)c2ccccc2)n1,20%,i,-7%,8%,8%,?,/,/,/,/
O=[N+]([O-])c1ccc(-c2cn(-c3ccccc3F)c(=S)[nH]2)cc1,-12%,i,1%,1%,-6%,?,/,/,/,/
O=C(NC(Nc1nc2ccc([N+](=O)[O-])cc2s1)(C(F)(F)F)C(F)(F)F)c1cccnc1,6.3µM*,?,3.2µM*,-31%,?,?,4.1µM*,1.6µM*,5.8µM*,87%
CCN1CCN(S(=O)(=O)c2ccc(Cl)c(C(=O)N(C)CCOc3ccc(Cl)cc3)c2)CC1,/,i,14µM*,-9%,-29%,/,13µM*,?,?,12%
CC(=O)Oc1c(I)cc(I)cc1C(=O)Nc1ccc(Cl)cc1,?,?,5µM*,-36%,?,?,4.6µM*,8.2µM*,6.5µM*,45%
Cc1cc(=O)[nH]c2c(C)cc(S(=O)(=O)N3CCOCC3)cc12,/,i,6%,13%,1%,/,/,/,/,/

# Bioassay records from PubChem.
